Results from PubChem BioAssay AID1347426 (Functional Genomics Laboratory (NCATS/FGL), 2020).
About 1,400 (4.5%) of roughly 31,000 sequences were called active.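 The calls were made as follows: active = median seed-adjusted z-score above 1 or below -1; inactive = the rest.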 The full list was thinned out, with actives kept by preference.

Experiment: Novel Modifiers of Survival Motor Neuron (SMN) Protein: Gene Identification via Genome-wide siRNA Screen;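 also: luminescence tracks full-length SMN protein made from the SMN2 reporter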
Conditions: HEK293T SMN2-luciferase reporter, siRNA knockdown, 72 h; actives lie on both sides
Procedure, shortened: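 HEK293T cells stably carrying an SMN2 promoter/splicing cassette–luciferase reporter were reverse-transfected with 1 pmol siRNA per well (druggable-genome library, 3 siRNAs per gene) and grown 72 h at 37 °C. Luminescence, normalized to negative-control siRNA and log10-transformed, was scored as MAD.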
With GCAUCAGGGUCAUGGUUCATT against SCNN1D the median seed-adjusted z-score was -1.8 (active).
For GGUACAUCAUGAUAGAACATT against ABCD2, the median seed-adjusted z-score was -0.102 (inactive).
For CAACGGCAGGAAAUUCUAATT against KLRA1, the median seed-adjusted z-score was 0.918 (inactive).
In the case of GAACGGGUAUGUGGAGAUATT against INHBA, the median seed-adjusted z-score is reported as 0.361 (inactive).
In the case of CCAAGCCUCUUUCCUACAATT against GPR52, the median seed-adjusted z-score is reported as -1.17 (active).
In the case of AGAGCUCACUCGUCCCAAUTT against CXCL16, the median seed-adjusted z-score is reported as 0.201 (inactive).
In the case of AGAAGUUCAUGGUCGGAGATT against SULT1A1, the median seed-adjusted z-score is reported as -0.26 (inactive).
In the case of GGAUCUGACAGUUCCAGAATT against CLDN20, the median seed-adjusted z-score is reported as -0.00173 (inactive).
With CUCCCAUGAUGGCAUCUUATT against HSPB2 the median seed-adjusted z-score was 0.247 (inactive).
With CAUAGAUUCUGUACGGCAATT against MPP5 the median seed-adjusted z-score was 0.429 (inactive).
In the case of GCACCAUCGUCCUUGAACATT against DUOX1, the median seed-adjusted z-score is reported as -1.09 (active).
With GCAUUUUCCGCCUACCACATT against POLM the median seed-adjusted z-score was -1.55 (active).
In the case of CCAUGGAUUUUGUACUGCUTT against VPS35, the median seed-adjusted z-score is reported as -0.511 (inactive).
With GCAGGACCUUUUAGCAUCUTT against LYL1 the median seed-adjusted z-score was -0.118 (inactive).
With GAGCUACAUUACUAAGUCATT against ZNF223 the median seed-adjusted z-score was 0.367 (inactive).
With UAAUAAAGCGGAUUCUAGATT against THAP7 the median seed-adjusted z-score was -0.0317 (inactive).
For AGAUGAAGCUGCAAGUGUATT against COX10, the median seed-adjusted z-score was 0.339 (inactive).
In the case of GCUCCAACAUGGUCUACAATT against POLE, the median seed-adjusted z-score is reported as -1.55 (active).
In the case of GAAGAGAUAUUUACACCUUTT against CD47, the median seed-adjusted z-score is reported as 0.0241 (inactive).
For ACAUAGUAAAGACUUUCUATT against PIGA, the median seed-adjusted z-score was -0.0514 (inactive).
For GCGUGAUCAUCGAUGUGGATT against SLC5A7, the median seed-adjusted z-score was 0.624 (inactive).
In the case of UGUUGACACUUUUAUCCAATT against ANAPC11, the median seed-adjusted z-score is reported as -0.581 (inactive).
In the case of GGCUUGAGUUCAUUCAGAATT against PKN3, the median seed-adjusted z-score is reported as 0.476 (inactive).
For CGCUCUCUUCACUUACGAATT against MYO10, the median seed-adjusted z-score was 0.8 (inactive).
With GGUAUAAACGCGUCCAGCATT against MAFB the median seed-adjusted z-score was 0.674 (inactive).
In the case of AGAAUUCUUCGAUCACAAATT against KCNMB3, the median seed-adjusted z-score is reported as 0.513 (inactive).
With CCAGGUCACGAGUCAAGUATT against KTI12 the median seed-adjusted z-score was 0.0814 (inactive).
For GACUAAAUCAGUUACCGAATT against MED17, the median seed-adjusted z-score was -2.06 (active).
In the case of GCUUAUGGAUGGAGACCAATT against RNF34, the median seed-adjusted z-score is reported as -0.0857 (inactive).
In the case of AGACACCUCCUAGGACUAUTT against MZF1, the median seed-adjusted z-score is reported as 0.215 (inactive).
For GAUUCUUCCCGGCAUCAUATT against GUCY1A3, the median seed-adjusted z-score was 0.187 (inactive).
With GCAGAAAACUCACCCGAGATT against PCDHB7 the median seed-adjusted z-score was 0.365 (inactive).
For GCUGUGAACUGACUCUGCATT against UROD, the median seed-adjusted z-score was 1.11 (active).
With AGUGCGCCCAGAAUCUAAATT against ZNF689 the median seed-adjusted z-score was 0.448 (inactive).
With CGCAGUAUGUGGACUAUGATT against NID2 the median seed-adjusted z-score was 0.283 (inactive).
For GGAGCACAAUAGAUCUGAATT against SEPX1, the median seed-adjusted z-score was -0.0545 (inactive).
In the case of AGAUAACUGGAAAAUGUCUTT against SLC22A18AS, the median seed-adjusted z-score is reported as 0.0382 (inactive).
With GGGACAAGUUCGUCAUCUUTT against CRYAA the median seed-adjusted z-score was -1.03 (active).
With AAAUCUUCGUGAACUUGGATT against MMD the median seed-adjusted z-score was 0.193 (inactive).
For GAUUUAUGCUAGCUCUAAATT against CFL2, the median seed-adjusted z-score was -0.148 (inactive).
In the case of CUUUGUCUAUGUCACCAUUTT against IMP5, the median seed-adjusted z-score is reported as 0.559 (inactive).
With CAAGCUCUGAUAUACCGAATT against HIVEP1 the median seed-adjusted z-score was 0.532 (inactive).
For GGAUAGAAUAUGUAACGGUTT against SUPT6H, the median seed-adjusted z-score was -2.54 (active).
In the case of ACGCAACCCUCAACAGCUCTT against UTS2R, the median seed-adjusted z-score is reported as 0.0819 (inactive).
For GGUUGAUGCAGACAACAAATT against LGTN, the median seed-adjusted z-score was 0.491 (inactive).
In the case of AAUUCUACGAGUCCAAGUATT against GPS1, the median seed-adjusted z-score is reported as 0.205 (inactive).
With UCAUCUUCUUUGACCCAGATT against HNF4A the median seed-adjusted z-score was -0.0274 (inactive).
For ACAUAUAGGUAUCGACCAATT against PRICKLE2, the median seed-adjusted z-score was -1.12 (active).
With GCGAUUGCUUUGAUGGGUATT against LTBP1 the median seed-adjusted z-score was 0.143 (inactive).
With AUCCUUCCCUGAAUCAUCATT against KLRC2 the median seed-adjusted z-score was -0.472 (inactive).
With GGAGCAUUCUCAUUCGAGATT against CSTF3 the median seed-adjusted z-score was 0.0879 (inactive).
For GACCCGCGAUUAAACCUCATT against CHST1, the median seed-adjusted z-score was 0.181 (inactive).
With GCCCUGAACAAGUUGCUCATT against TRPV6 the median seed-adjusted z-score was -0.511 (inactive).
With CAACAACACCUGUUGCUUUTT against RGS17 the median seed-adjusted z-score was -0.627 (inactive).
For GGCUUUUACCCGCAUGUCATT against ZNF460, the median seed-adjusted z-score was -0.302 (inactive).
For CAGUUACUAUAAAAACCGATT against ZNF711, the median seed-adjusted z-score was 0.254 (inactive).
In the case of GGAUACAUUAAGCUAAUAATT against PRMT3, the median seed-adjusted z-score is reported as 0.00875 (inactive).
With GGUAAUGACUCCACAGGGATT against SNRPN the median seed-adjusted z-score was -0.571 (inactive).
In the case of CGGGUAAACUAUGAGCUGATT against ADCY2, the median seed-adjusted z-score is reported as 0.173 (inactive).
For AGUUCAUUCUGACAGAUGATT against VDR, the median seed-adjusted z-score was -0.031 (inactive).
With GCAGUUAUUGGUACUAAUATT against MOAP1 the median seed-adjusted z-score was 0.0405 (inactive).
In the case of CAGUCUACAGCUUCAACAATT against ZNF207, the median seed-adjusted z-score is reported as -3.1 (active).
With GCAAGUGUUUUGAUCAAAATT against ZNF662 the median seed-adjusted z-score was 0.352 (inactive).
In the case of GCCUGACCAUCUCCAUUGUTT against USH1C, the median seed-adjusted z-score is reported as -0.164 (inactive).
With AGAUUUAUCUUGAAGCUGATT against ARL4D the median seed-adjusted z-score was -0.523 (inactive).
With AGCUCCAUCUCGACCACAATT against FMOD the median seed-adjusted z-score was -1.32 (active).
In the case of CCGUAUUUCUAGUUCCCUUTT against ZNF442, the median seed-adjusted z-score is reported as 1.06 (active).
With CCAGCUCCUUUAUCAAGCATT against RAD51 the median seed-adjusted z-score was 0.594 (inactive).
In the case of GGCUUGAUAUUUGACAGAATT against BBOX1, the median seed-adjusted z-score is reported as 0.152 (inactive).
For CGAGGACACUCAAACGGAUTT against TAF7L, the median seed-adjusted z-score was -0.14 (inactive).
For UAUGAGUUGUUGUUGGGAATT against NSUN5, the median seed-adjusted z-score was 0.118 (inactive).
For GCAUCCUCAUCAACCGCAATT against SAPS1, the median seed-adjusted z-score was 1.16 (active).
In the case of GAGAGACUCAAGAACGUGATT against ARCN1, the median seed-adjusted z-score is reported as -1.25 (active).
With CGUGUUUAUAAUUACCGAATT against MED14 the median seed-adjusted z-score was -3.22 (active).
For GCUUGUCUUUCAACCCGAUTT against PARP4, the median seed-adjusted z-score was -0.226 (inactive).
In the case of GGAUCAAGGCUAUGUGGAUTT against CYB5R1, the median seed-adjusted z-score is reported as 0 (inactive).
With GGAUUGAAGGUGUUCACUATT against PZP the median seed-adjusted z-score was -0.878 (inactive).
For GGGCCGAACUGAAAUACGATT against FGD2, the median seed-adjusted z-score was 0.0293 (inactive).
For UCUACGCAGUGGUCACCAATT against BLK, the median seed-adjusted z-score was -0.274 (inactive).
In the case of AAUUCAAGCUAUGAAGAUATT against ACO2, the median seed-adjusted z-score is reported as -1.57 (active).
In the case of GGAGGCUAAUGGUUGCUUUTT against ARPC1B, the median seed-adjusted z-score is reported as 0 (inactive).
With AGGCCUAUAUUGAAGGAGATT against DGKG the median seed-adjusted z-score was 0.227 (inactive).
For GGACCAGAACCACAAGCAATT against GHSR, the median seed-adjusted z-score was 0.18 (inactive).
With GAUCAAUUACGAAAUCUCATT against MED30 the median seed-adjusted z-score was -2.06 (active).
In the case of GAAGCGCAGUCACCUGAAATT against PROC, the median seed-adjusted z-score is reported as -0.228 (inactive).
With GAACAACCCUAACCCAAGATT against ITGAM the median seed-adjusted z-score was -1.56 (active).
For GCUUGAGAACUACCAGGUUTT against TAL2, the median seed-adjusted z-score was -0.395 (inactive).
For GGAACAAAGACUAAAAACATT against TUBB6, the median seed-adjusted z-score was 0.63 (inactive).
With GGUCUUGAAGUGUACCCUATT against ITGAV the median seed-adjusted z-score was 1.17 (active).
In the case of CCACCAAUCACGAACCUAATT against IL3RA, the median seed-adjusted z-score is reported as -0.951 (inactive).
For GAAGGGCCUUUUUAUCCAATT against MCTS1, the median seed-adjusted z-score was 0.116 (inactive).
For GUAGAUAUGUGGAAACGGATT against FAM48A, the median seed-adjusted z-score was -0.506 (inactive).
With CUCAAGAACUGUCAAGUAATT against GSK3B the median seed-adjusted z-score was -0.952 (inactive).
In the case of GGUUACAAGUGUAUAACAATT against CD59, the median seed-adjusted z-score is reported as 0.79 (inactive).
For GAACGGCUCUUAAGAUCAATT against CACNA1D, the median seed-adjusted z-score was -0.0856 (inactive).
With GACCGUACGAGGCAAGUAATT against PAX1 the median seed-adjusted z-score was -0.111 (inactive).
For GAGCCGCUGGUGUAUCUUUTT against TLR4, the median seed-adjusted z-score was 0.113 (inactive).
In the case of CGAAGGAAAUGUACAGCAATT against SLC25A42, the median seed-adjusted z-score is reported as -1.02 (active).
In the case of GAACUGCACGUGUACAACATT against HCFC1, the median seed-adjusted z-score is reported as 1.47 (active).
With GAAGGAUUUUGAGCCCGAATT against LETM1 the median seed-adjusted z-score was -0.491 (inactive).
For CCAUUAUUGACUCACCCUATT against CSTF2T, the median seed-adjusted z-score was 0.387 (inactive).
For CAGUUGAUUUAAGAGGUAATT against PRPF4B, the median seed-adjusted z-score was -2.29 (active).
With GAGCCUGACUCAGUCUUUATT against AQP9 the median seed-adjusted z-score was -0.192 (inactive).
For CGACCAUUGGAGAUGUUAATT against SCML2, the median seed-adjusted z-score was -0.538 (inactive).
With GAUUCUAGGAUAAGCACUATT against KLK8 the median seed-adjusted z-score was 0.736 (inactive).
In the case of UGCUGACCCUAAUCCCUUATT against ETV2, the median seed-adjusted z-score is reported as 0 (inactive).
With GCACGUAAGCUGAACACUATT against PRC1 the median seed-adjusted z-score was -0.0195 (inactive).
For GCAACUCCAGCCUAAUUAATT against ZNF792, the median seed-adjusted z-score was 0 (inactive).
For CCAUCAUCCCUAAGCGAAUTT against REXO1, the median seed-adjusted z-score was -0.748 (inactive).
